High-throughput results (PubChem)
This is a sample that favours compounds with a hit; in the whole collection about 3% have one here.
Calpain2 inh = calpain II (pig) inhibition; inhibition, % at 16 µM; hit rate 0.37% among 220,000; purified calpain II, fluorogenic peptide substrate, 30 min;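 active = inhibition above about 50%, limit read from the data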
ROMK mod = modulators of human ROMK potassium channel | P48048 | Tet-inducible ROMK, thallium flux fluorescence; actives lie on both sides | B-score at 10 µM | hit rate 2% among 130,000;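 active = signal ratio slope over the read window, or its plate-corrected B-score, at least 3 SD from the plate mean, either direction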;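 note: B-score of the F/F0 ratio slope over 7 to 12 s after thallium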
Target sequence (P48048 whole entry, looked up): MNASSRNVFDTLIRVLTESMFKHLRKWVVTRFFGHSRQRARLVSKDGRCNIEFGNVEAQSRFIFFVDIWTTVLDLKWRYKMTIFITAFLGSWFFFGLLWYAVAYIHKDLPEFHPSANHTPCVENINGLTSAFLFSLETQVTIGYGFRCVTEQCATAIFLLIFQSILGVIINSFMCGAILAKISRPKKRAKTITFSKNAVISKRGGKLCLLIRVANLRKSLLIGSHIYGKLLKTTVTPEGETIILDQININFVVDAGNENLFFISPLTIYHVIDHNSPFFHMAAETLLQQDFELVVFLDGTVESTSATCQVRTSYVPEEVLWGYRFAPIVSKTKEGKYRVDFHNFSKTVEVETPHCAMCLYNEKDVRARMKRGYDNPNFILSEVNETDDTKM
TNF death inh = blocks TNF-alpha induced death of Jurkat FADD-/- cells; Jurkat FADD-/- TNF necroptosis rescue, ATP luminescence, 24 h; 0 = TNF only, 100 = no-TNF cells; activation (protection from cell death), % at 10 µM; hit rate 0.068% among 220,000;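 active = activation, meaning protection from cell death, of at least 50% relative to plate controls; inactive = activation below 50%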;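 note: necroptosis triggered by 40 ng/mL TNF-alpha added together with compound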
Efa HMGR inh = blocks class II HMG-CoA reductase of Enterococcus faecalis | purified E. faecalis HMGR, NADPH absorbance 340 nm kinetic | inhibition, % at 10 µM | hit rate 0.41% among 190,000;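 active = inhibition above a set limit, the median over all tested compounds plus 3 SD, cut at about 9.5% in these data; inconclusive = no clear call, values can overlap the other calls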;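 note: enzyme runs in reverse so mevalonate oxidation gives rising NADPH absorbance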
L929 necroptosis = L929 zVAD cell death inhibition | L929 zVAD necroptosis rescue, ATP luminescence, 24 h; with zVAD 60 µM | viability rescue, % at 10 µM | hit rate 0.38% among 220,000 | AID 1377;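 active = activation, scaled between plate controls, above about 75%, limit read from the data; inactive = activation under that limit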
14-3-3 Bad inh = disrupts binding of bovine 14-3-3 zeta to phospho-Bad peptide; inhibition, % at 21.7 µM; AID 781; TR-FRET 14-3-3zeta/Dy647-pBad peptide displacement, 1 h; hit rate 0.71% among 220,000;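 active = inhibition above about 70%, limit read from the data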
Target sequence (P63103 whole entry, looked up): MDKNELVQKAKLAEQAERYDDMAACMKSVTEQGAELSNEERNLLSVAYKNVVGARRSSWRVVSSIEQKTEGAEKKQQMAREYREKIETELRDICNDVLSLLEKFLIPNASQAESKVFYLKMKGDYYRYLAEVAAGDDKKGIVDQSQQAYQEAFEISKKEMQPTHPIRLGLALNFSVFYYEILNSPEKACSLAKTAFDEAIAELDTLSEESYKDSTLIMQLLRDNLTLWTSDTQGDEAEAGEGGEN
ROMK hit retest = confirmation of human ROMK potassium channel modulators. shares compounds with ROMK mod. ROMK thallium flux, fluorescence ratio; hits give low values. normalized thallium flux (F/F0 slope) at 10 µM. hit rate 54% among 3,000. AID 1917;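 active = Flux at 10 µM at least 3 SD below or above vehicle control mean in one or both replicates; inconclusive = no clear call, values can overlap the other calls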
Large screens that a line does not name were inactive (follow-up assays come after a bar, where shown).

COc1cc(NC(=O)COc2ccc(-n3cnnn3)cc2)c(OC)cc1Cl	none (no result: ROMK mod) | ROMK hit retest inactive
Cc1cccc(NC(=O)CSc2nnc(NC(=O)c3ccc(S(=O)(=O)N4CCOCC4)cc3)s2)c1C	none | ROMK hit retest inactive
CCC(CC)C(=O)N1c2ccc(F)cc2CCC1C (centres undefined)	none
O=C(N/N=C/c1c(O)n(-c2ccccc2Cl)c(=O)c2ccccc12)c1cccnc1	ROMK mod -3.6 | ROMK hit retest 0.058
Cc1sc(NC(=O)CCCC(=O)O)c(C#N)c1C	none (no result: ROMK mod) | ROMK hit retest inactive
Cc1ccc(NC(=O)c2nc(C)n(-c3ccc([N+](=O)[O-])cc3)n2)cc1	none (no result: ROMK mod) | ROMK hit retest inconclusive
c1cc(CNCC2CCCO2)ccn1 (centres undefined)	none
CCN=c1scc(-c2ccc3c(c2)NC(=O)CO3)n1N=C1CCCC1	none (no result: ROMK mod) | ROMK hit retest inactive
COc1ccc(CNCC(O)COc2ccc(C)cc2[N+](=O)[O-])cc1 (centres undefined)	ROMK mod -2.6 (no result: Efa HMGR inh) | ROMK hit retest 0.063
C#CCOCCOCCOCCNc1nc(N2CCN(C(=O)Cn3cc(CCCN=C(N)N)nn3)CC2)nc(N2CCN(C(=O)[C@H](C(C)C)n3cc(CCO)nn3)CC2)n1	none
CCOc1ccc(N2C(=O)C3Sc4[nH]c(=O)sc4C(c4ccc(OC)c(OC)c4)C3C2=O)cc1 (centres undefined)	none (no result: ROMK mod, Efa HMGR inh)
CC(C)CC(=O)/C(=C\c1ccc(Cl)cc1Cl)n1cncn1	ROMK mod -7.1 | ROMK hit retest 0.046
CCOC(=O)c1c(-c2ccccc2)csc1NC(=O)c1cc2ccccc2oc1=O	none (no result: ROMK mod)
O=C(NC(c1ccccc1)c1ccccc1)c1cccc(S(=O)(=O)NCc2ccccc2)c1	none
Cc1ccc(C)c2[nH]c(=O)c(CN(CC3CCCO3)C(=S)NCc3ccco3)cc12 (centres undefined)	ROMK mod -3.52 (no result: Efa HMGR inh) | ROMK hit retest inconclusive
CC(C(=O)NC1CCCc2ccccc21)N1CCN(Cc2ccc3c(c2)OCO3)CC1 (centres undefined)	ROMK mod -3 | ROMK hit retest 0.058
Cc1cccc2sc(N(CCCN(C)C)C(=O)CCc3ccccc3)nc12	ROMK mod -2.09 | ROMK hit retest 0.0638
CCC(CC)C1=NN2C(=N)/C(=C\c3cc(C)n(-c4cccc(C)c4)c3C)C(=O)N=C2S1	none
OCCN(Cc1ccccc1)Cc1ccccc1Cl	none
CCOC(=O)c1c(C)oc2c1c(C=NCc1ccccn1)c(O)c1ccccc12	none (no result: ROMK mod) | ROMK hit retest 0.064
COc1ccc(Cn2c(O)c(/C=N/NC(=O)c3cccnc3)c3ccccc3c2=O)cc1	ROMK mod -5.5 | ROMK hit retest 0.032
Nc1nc(SCc2ccc(Cl)c(Cl)c2)n[nH]1	none
CC(=O)NC(Cc1ccc(C)cc1)C(=O)NC1CCN(c2ncccc2[N+](=O)[O-])CC1 (centres undefined)	none
Cc1ccc(N=Cc2cc(Br)cc(Cl)c2O)cc1	ROMK mod 3.4 | ROMK hit retest 0.1
CCC(C)(C(=O)NC1CCCCC1)N(CC1CCCO1)C(=O)Cc1cccs1 (centres undefined)	ROMK mod -7.8 | ROMK hit retest inactive
COc1cc(CNCCNC(=O)c2nonc2N)ccc1OCc1ccc(Cl)cc1	ROMK mod -3.1 | ROMK hit retest 0.053
CCCCC1CCC(c2nc(-c3cccnc3)no2)CC1 (centres undefined)	none (no result: ROMK mod) | ROMK hit retest inactive
CC1CCc2cc(F)ccc2N1C(=O)CCl (centres undefined)	ROMK mod -4.3 | ROMK hit retest 0.048
Cn1c(-c2ccc3c(c2)OCO3)cnc1NCc1cccc(Cl)c1	ROMK mod -4.8 | ROMK hit retest 0.065
CNC(=O)Cn1c(C)cc(=O)c2cccc(C)c21	none (no result: ROMK mod, Efa HMGR inh)
COc1ccc(CCNc2oc(COc3ccccc3Cl)nc2C#N)cc1OC	none (no result: ROMK mod) | ROMK hit retest 0.0668
CCOC(=O)c1c(NC(=O)CN2CCCc3ccccc32)sc(C(C)=O)c1C	none (no result: ROMK mod)
COc1cc(-c2n[nH]c(=S)n2/N=C/c2cccn2C)cc(OC)c1OC	none (no result: ROMK mod, Efa HMGR inh)
O=C(N/N=C/c1cc([N+](=O)[O-])ccc1N1CCNCC1)c1ccc([N+](=O)[O-])cc1	none (no result: ROMK mod)
Cc1cccc(OCC(O)Cn2c(=N)n(Cc3ccccc3)c3ccccc32)c1 (centres undefined)	none (no result: ROMK mod, Efa HMGR inh)
O=C(CSc1nnc(-c2ccco2)o1)c1ccccc1	none (no result: ROMK mod) | ROMK hit retest inactive
CC(C)(C)NS(=O)(=O)c1ccc(CCC(=O)NCc2ccc3c(c2)OCO3)cc1	none (no result: ROMK mod)
N#CC1=C(N)C2=CCCC[C@H]2[C@H](c2cccc(F)c2)C1(C#N)C#N	ROMK mod -2.5 | ROMK hit retest 0.053
CC(C)CSC1=NSC2=NC(=O)/C(=C\c3coc4ccccc4c3=O)C(=N)N12	none (no result: ROMK mod)
O=C(COc1ccccc1Br)N1CCN(c2ccccc2)CC1	none (no result: ROMK mod)
Cc1cc2ccccc2n1CCNC(=O)c1cccs1	none (no result: ROMK mod) | ROMK hit retest 0.0685
N#C/C(=C\c1ccc(Cl)c([N+](=O)[O-])c1)c1ccccn1	ROMK mod -6.9 | ROMK hit retest 0.053
CCOC(=O)C1=C(O)/C(=C/c2ccc(OCC(=O)O)c(OC)c2)SC1=Nc1ccc(OC)cc1	none (no result: ROMK mod) | ROMK hit retest inactive
NC(=O)C1CCN(CC(=O)Nc2ccccc2Sc2ccccc2)CC1	none (no result: ROMK mod) | ROMK hit retest 0.068
CC(=O)Nc1nnc(-c2c(-c3c(Cl)cccc3Cl)noc2C)o1	none (no result: ROMK mod, Efa HMGR inh)
CCN(CC)S(=O)(=O)c1ccc(C)c(NC(=O)Cn2cnc3cc([N+](=O)[O-])ccc3c2=O)c1	ROMK mod 2.9 | ROMK hit retest inconclusive
Cc1ccc(C(=O)N/C(=C/c2ccc(-c3cc(C(F)(F)F)ccc3Cl)o2)C(=O)NCc2cccnc2)cc1	none
Cc1ccc2cc(CN(CC3CCCO3)C(=S)NCc3ccco3)c(=O)[nH]c2c1C (centres undefined)	none (no result: ROMK mod) | ROMK hit retest inactive
CC(C)c1ccc(NC2=NCC(=O)N2Cc2cccs2)cc1	none
CN(C)c1nc(Oc2ccc(C(=O)OCC(=O)Nc3ccccc3)cc2)nc(N(C)C)n1	none (no result: ROMK mod) | ROMK hit retest inactive
COc1ccc(Nc2ncnc3scc(-c4ccc(OC)cc4)c23)cc1	none | ROMK hit retest 0.066
CCOC(=O)C1(CC2CCCCO2)CCN(Cc2nc(C(C)C)cs2)CC1 (centres undefined)	none
COc1cc(CNCc2ccccn2)ccc1OCc1ccc(Cl)cc1	none (no result: ROMK mod)
CCCCCCCCCCCC(=O)NC(C(=O)OCC)C(O)c1cccc([N+](=O)[O-])c1 (centres undefined)	none (no result: ROMK mod)
O=C(NCc1cccnc1)/C(=C/c1ccc(-c2ccc(Cl)cc2)o1)S(=O)(=O)c1ccccc1	none (no result: ROMK mod) | ROMK hit retest 0.055
CC1CCN(c2nc(N3CCCCC3)nc(N3CCCCC3)n2)CC1	none (no result: ROMK mod)
O=C(NCC(=O)N(Cc1cccs1)C(C(=O)NC1CCCC1)c1cccnc1)c1ccco1 (centres undefined)	none (no result: ROMK mod)
CCCS(=O)(=O)N1CCCC(C(=O)c2ccccc2OC)C1 (centres undefined)	none
Cn1cc(CN2C[C@H]3CC[C@H]2C3)c(-c2ccccc2F)n1	none
N#CC(c1ccccc1)c1ccc2c(C(F)(F)F)cc(C(F)(F)F)nc2n1 (centres undefined)	none
Nc1nc(NCc2ccco2)nc(N2CCCCCC2)c1[N+](=O)[O-]	none (no result: ROMK mod) | ROMK hit retest 0.0622
